Records with an inconclusive call do not appear. Active and inactive are the calls of the source. The calls were made as follows: active = hit-call score of the fitted dose curve at least 0.9, where 1 is the maximum; inconclusive = response in the unintended direction; inactive = score below 0.9.

human Caspase 2 (CASP2), CASP2 (gene 835), sequence (P42575 whole entry, looked up): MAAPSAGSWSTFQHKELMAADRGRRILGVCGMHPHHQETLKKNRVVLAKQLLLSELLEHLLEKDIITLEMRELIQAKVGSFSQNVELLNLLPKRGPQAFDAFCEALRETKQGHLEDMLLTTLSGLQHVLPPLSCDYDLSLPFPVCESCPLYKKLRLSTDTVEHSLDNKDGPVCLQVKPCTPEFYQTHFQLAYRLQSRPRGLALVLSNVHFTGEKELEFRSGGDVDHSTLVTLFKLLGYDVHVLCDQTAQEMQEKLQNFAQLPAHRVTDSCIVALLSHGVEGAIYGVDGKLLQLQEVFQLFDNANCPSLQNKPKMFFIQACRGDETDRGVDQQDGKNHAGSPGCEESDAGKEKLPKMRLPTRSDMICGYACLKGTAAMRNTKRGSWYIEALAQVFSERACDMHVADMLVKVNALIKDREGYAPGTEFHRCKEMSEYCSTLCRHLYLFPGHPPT
human Aurora Kinase A - serine/threonine-protein Kinase 6 (AurA), AURKA (gene 6790), sequence (O14965 whole entry, looked up): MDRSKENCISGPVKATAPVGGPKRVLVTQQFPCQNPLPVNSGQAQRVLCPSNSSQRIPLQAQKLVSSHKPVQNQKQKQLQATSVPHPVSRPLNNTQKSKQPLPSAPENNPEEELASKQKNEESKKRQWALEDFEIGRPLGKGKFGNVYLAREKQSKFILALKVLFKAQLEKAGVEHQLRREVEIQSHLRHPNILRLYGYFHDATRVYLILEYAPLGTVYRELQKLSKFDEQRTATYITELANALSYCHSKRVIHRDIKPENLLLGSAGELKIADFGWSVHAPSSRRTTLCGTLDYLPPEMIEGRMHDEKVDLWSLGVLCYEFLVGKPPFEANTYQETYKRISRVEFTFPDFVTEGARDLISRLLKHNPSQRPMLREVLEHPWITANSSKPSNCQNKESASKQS

The target in one test is human AMP-activated Protein Kinase, alpha 1 (AMPKa1), PRKAA1 (gene 5562) (UniProt Q13131). Description: NVS_ENZ_hAMPKa1: NovaScreen (NVS) Enzymatic Assay for human AMP-activated Protein Kinase, alpha 1 (AMPKa1) (AID 2283130). An outline of the steps: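 Compounds were screened in duplicate at 25 uM, and those reaching ~30% inhibition were titrated up to 50 uM. The enzyme was recombinant human AMPKα1, and kinase turnover was read by fluorescence/mobility shift 1 h post-dosing as loss of signal versus DMSO.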
human AMP-activated Protein Kinase, alpha 1 (AMPKa1), PRKAA1 (gene 5562), sequence (Q13131 whole entry, looked up): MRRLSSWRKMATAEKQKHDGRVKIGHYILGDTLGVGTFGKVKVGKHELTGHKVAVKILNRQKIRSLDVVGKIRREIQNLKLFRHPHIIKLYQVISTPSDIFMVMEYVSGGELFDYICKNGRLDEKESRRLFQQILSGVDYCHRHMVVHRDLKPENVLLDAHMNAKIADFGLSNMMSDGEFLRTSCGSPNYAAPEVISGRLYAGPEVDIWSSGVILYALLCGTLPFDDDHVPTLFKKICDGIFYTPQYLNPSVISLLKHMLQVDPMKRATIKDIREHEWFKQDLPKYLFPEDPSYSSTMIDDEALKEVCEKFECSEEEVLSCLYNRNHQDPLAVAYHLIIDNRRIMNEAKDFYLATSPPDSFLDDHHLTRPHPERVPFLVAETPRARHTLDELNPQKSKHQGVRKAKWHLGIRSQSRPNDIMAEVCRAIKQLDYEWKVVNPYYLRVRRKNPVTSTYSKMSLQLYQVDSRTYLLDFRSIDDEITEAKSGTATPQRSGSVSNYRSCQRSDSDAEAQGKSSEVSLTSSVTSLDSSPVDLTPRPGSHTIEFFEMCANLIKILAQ
With `O=c1[nH]cnc2c1ncn2[C@H]1CC[C@@H](CO)O1`, the call was inactive.

Regarding `Cc1ncc([C@@H](CCCCCCc2ccc3c(n2)NCCC3)CC(=O)O)cn1`, the call was inactive.

Consider `c1ccc(C[n+]2cccc3ccccc32)cc1`, for which the outcome was inactive.

As to `COCC(C)OCC(C)O` (stereo not drawn), the molecule was called inactive.

Consider `O=C(Oc1ccccc1)c1cccc(C(=O)Oc2ccccc2)c1`, for which the outcome was inactive.

Consider `O=C(O)Cc1cc(I)c(Oc2ccc(O)c(I)c2)c(I)c1`, for which the molecule was classed as inactive.

Take `CCc1c(C(=O)NN2CCCCC2)nn(-c2ccc(Cl)cc2Cl)c1-c1ccc(Br)cc1`: the outcome was inactive.

On to `CC1(C)NC(=O)NC1=O`, for which the result was inactive.

`NCCO`: the molecule was called inactive.

For `O=C(OCCOCCOC(=O)c1ccccc1)c1ccccc1`, the molecule was called inactive.

`CCOC(=O)C(C)(C)Oc1ccc(Cl)cc1`: the molecule was classed as inactive.

What is called AC50 is the concentration at which the activity in the assay is half-maximal. For `O=C(O)C1(C(=O)Nc2ccc(Cl)cc2Cl)CC1`, the AC50 was 7.12 µM (active).

`N[C@@H](Cc1cc(I)c(Oc2ccc(O)c(I)c2)c(I)c1)C(=O)O`: the molecule was called inactive.

For the molecule `O=C(OCCCCCOC(=O)c1ccccc1)c1ccccc1`, the molecule was classed as inactive.

`CCCCCCCCCCCCc1ccccc1`: the molecule was called inactive.

Consider `O=C(O)c1ccccc1C(c1ccc(O)cc1)c1ccc(O)cc1`, for which the outcome was inactive.

Take `COc1ccc(OC(F)(F)F)cc1CN[C@H]1CCCN[C@H]1c1ccccc1`: the result was inactive.

Regarding `CC(C)(C)c1ccccc1`, the result was inactive.

In another test the target is human Caspase 10 (CASP10), CASP10 (gene 843) (UniProt Q92851). Description: NVS_ENZ_hCASP10: NovaScreen (NVS) Enzymatic Assay for human Caspase 10 (CASP10) (AID 2283133). An outline of the steps: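 Fluorescence-intensity enzyme read-out of E. coli-expressed CASP10 activity, 1 h after compound. Single-point duplicates at 25 uM preceded concentration-response testing (top 50 uM) of hits; inhibition expressed as signal loss versus DMSO.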
human Caspase 10 (CASP10), CASP10 (gene 843), sequence (Q92851 whole entry, looked up): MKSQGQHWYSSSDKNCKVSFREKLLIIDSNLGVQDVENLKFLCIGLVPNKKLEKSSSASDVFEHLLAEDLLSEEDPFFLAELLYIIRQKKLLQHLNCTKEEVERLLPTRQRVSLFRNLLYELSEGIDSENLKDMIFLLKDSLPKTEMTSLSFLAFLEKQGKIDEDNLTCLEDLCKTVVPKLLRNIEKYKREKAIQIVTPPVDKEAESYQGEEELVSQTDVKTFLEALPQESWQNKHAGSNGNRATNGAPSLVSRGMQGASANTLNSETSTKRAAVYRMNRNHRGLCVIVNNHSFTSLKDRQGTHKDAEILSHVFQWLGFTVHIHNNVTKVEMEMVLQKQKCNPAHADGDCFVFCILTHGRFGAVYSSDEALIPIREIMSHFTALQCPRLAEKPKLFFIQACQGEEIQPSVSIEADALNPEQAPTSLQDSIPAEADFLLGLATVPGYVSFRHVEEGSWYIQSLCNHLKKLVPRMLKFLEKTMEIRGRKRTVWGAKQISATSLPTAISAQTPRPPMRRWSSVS
For `Cc1oc(-c2ccccc2)nc1CCOc1ccc(C[C@H](Nc2ccccc2C(=O)c2ccccc2)C(=O)O)cc1`, the result was inactive.

For `O=C1CCC(C2CCCCC2)CC1`, the molecule was called inactive.

With `CCN(Cc1cccc(S(=O)(=O)O)c1)c1ccc(C(=C2C=CC(=[N+](CC)Cc3cccc(S(=O)(=O)O)c3)C=C2)c2ccccc2S(=O)(=O)[O-])cc1`, the molecule was classed as inactive.

Turning to `CN1C(=O)CC[C@H]1c1cccnc1`, the molecule was classed as inactive.

For `O=C(O)c1[nH]n(-c2ccc(S(=O)(=O)O)cc2)c(=O)c1N=Nc1ccc(S(=O)(=O)O)cc1`, the result was inactive.

As to `CCCCCCCCCCCCCCOS(=O)(=O)O`, the molecule was classed as inactive.

Another test concerns the target human Caspase 2 (CASP2), CASP2 (gene 835) (UniProt P42575). Description: NVS_ENZ_hCASP2: NovaScreen (NVS) Enzymatic Assay for human Caspase 2 (CASP2) (AID 2283135). In outline:
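Single-point duplicate testing at 25 uM preceded concentration series topping at 50 uM. Activity of the recombinant E. coli-derived protease was followed by fluorescent substrate cleavage 1 h post-dosing, relative to DMSO.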
In the case of `c1ccc(Nc2ccccc2)cc1`, the result was inactive.

In the case of `CNCc1cc(F)ccc1Oc1ccc(Cl)c(Cl)c1`, the molecule was called inactive.

Turning to `CCOC(=O)c1ccc(O)cc1`, the outcome was inactive.

Turning to `CCCC(CCC)C(=O)O`, the molecule was called inactive.

For the molecule `CC(=O)c1ccccc1`, the molecule was classed as inactive.

Take `O=C1CCC(N2C(=O)c3ccccc3C2=O)C(=O)N1` (stereo not drawn): the molecule was classed as inactive.

Turning to `Cc1oc(-c2ccccc2)nc1CCOc1cccc2c1ccn2CCC(=O)O`, the outcome was inactive.

Regarding `CCOc1ccc2c(c1)C(C)=CC(C)(C)N2`, the result was inactive.

Take `Cc1cccc2ccccc12`: the call was inactive.

With `O=C(O)c1[nH]n(-c2ccc(S(=O)(=O)O)cc2)c(=O)c1N=Nc1ccc(S(=O)(=O)O)cc1`, the result was inactive.

In the case of `Cc1c(-c2cccnc2)c2ccccc2n1CCCCC(=O)O`, the molecule was called inactive.

Regarding `CCc1cccc(CC)c1N`, the call was inactive.

With `N[C@@H](Cc1c[nH]c2ccccc12)C(=O)O`, the call was inactive.

As to `O=C(O)CCN(C1(C(=O)NO)CCCC1)S(=O)(=O)c1ccc(Oc2ccc(F)cc2)cc1`, the molecule was classed as inactive.

For `Cc1ccc(C(C)(C)C)c(O)c1`, the outcome was inactive.

On to `COC(=O)CC(=O)OC`, for which the result was inactive.

Another test has as its target human Aurora Kinase A - serine/threonine-protein Kinase 6 (AurA), AURKA (gene 6790) (UniProt O14965). Description: NVS_ENZ_hAurA: NovaScreen (NVS) Enzymatic Assay for human Aurora Kinase A - serine/threonine-protein Kinase 6 (AurA) (AID 2283142). An outline of the steps: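 Recombinant human AurA activity read by fluorescence after mobility-shift separation of product from substrate; 1 hour incubation. Chemicals first run in duplicate at 25 uM, then concentration series to 50 uM if over threshold; fitted relative to DMSO.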
Consider `O=c1[nH]cnc2c1ncn2[C@H]1CC[C@@H](CO)O1`, for which the molecule was called inactive.

Consider `Cc1ncc([C@@H](CCCCCCc2ccc3c(n2)NCCC3)CC(=O)O)cn1`, for which the molecule was classed as inactive.

Turning to `CCCC(CCC)C(=O)O`, the molecule was classed as inactive.

On to `O=C(Oc1ccccc1)c1cccc(C(=O)Oc2ccccc2)c1`, for which the call was inactive.

On to `O=C(O)Cc1cc(I)c(Oc2ccc(O)c(I)c2)c(I)c1`, for which the AC50 is 1.37 µM (active).

Turning to `CCc1c(C(=O)NN2CCCCC2)nn(-c2ccc(Cl)cc2Cl)c1-c1ccc(Br)cc1`, the outcome was inactive.

Consider `NCCO`, for which the molecule was called inactive.

With `CCOC(=O)C(C)(C)Oc1ccc(Cl)cc1`, the molecule was called inactive.

Consider `O=C(O)C1(C(=O)Nc2ccc(Cl)cc2Cl)CC1`, for which the AC50 was 16.3 µM (active).

With `N[C@@H](Cc1cc(I)c(Oc2ccc(O)c(I)c2)c(I)c1)C(=O)O`, the AC50 was 4.51 µM (active).

Take `O=C(OCCCCCOC(=O)c1ccccc1)c1ccccc1`: the outcome was inactive.

The next test deals with human Fibroblast Growth Factor Receptor 1 (FGFR1), FGFR1 (gene 2260) (UniProt P11362). Description: NVS_ENZ_hFGFR1: NovaScreen (NVS) Enzymatic Assay for human Fibroblast Growth Factor Receptor 1 (FGFR1) (AID 2283159).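 As to AC50: hits lower the signal so potencies describe inhibitors of the kinase.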 An outline of the steps: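 Cell-free recombinant kinase with fluorescent substrate, product separated by electrophoretic mobility shift; read 1 hour after dosing, loss of signal relative to DMSO. Initial screen in duplicate at 25 uM, actives followed in concentration series.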
human Fibroblast Growth Factor Receptor 1 (FGFR1), FGFR1 (gene 2260), sequence (P11362 whole entry, looked up): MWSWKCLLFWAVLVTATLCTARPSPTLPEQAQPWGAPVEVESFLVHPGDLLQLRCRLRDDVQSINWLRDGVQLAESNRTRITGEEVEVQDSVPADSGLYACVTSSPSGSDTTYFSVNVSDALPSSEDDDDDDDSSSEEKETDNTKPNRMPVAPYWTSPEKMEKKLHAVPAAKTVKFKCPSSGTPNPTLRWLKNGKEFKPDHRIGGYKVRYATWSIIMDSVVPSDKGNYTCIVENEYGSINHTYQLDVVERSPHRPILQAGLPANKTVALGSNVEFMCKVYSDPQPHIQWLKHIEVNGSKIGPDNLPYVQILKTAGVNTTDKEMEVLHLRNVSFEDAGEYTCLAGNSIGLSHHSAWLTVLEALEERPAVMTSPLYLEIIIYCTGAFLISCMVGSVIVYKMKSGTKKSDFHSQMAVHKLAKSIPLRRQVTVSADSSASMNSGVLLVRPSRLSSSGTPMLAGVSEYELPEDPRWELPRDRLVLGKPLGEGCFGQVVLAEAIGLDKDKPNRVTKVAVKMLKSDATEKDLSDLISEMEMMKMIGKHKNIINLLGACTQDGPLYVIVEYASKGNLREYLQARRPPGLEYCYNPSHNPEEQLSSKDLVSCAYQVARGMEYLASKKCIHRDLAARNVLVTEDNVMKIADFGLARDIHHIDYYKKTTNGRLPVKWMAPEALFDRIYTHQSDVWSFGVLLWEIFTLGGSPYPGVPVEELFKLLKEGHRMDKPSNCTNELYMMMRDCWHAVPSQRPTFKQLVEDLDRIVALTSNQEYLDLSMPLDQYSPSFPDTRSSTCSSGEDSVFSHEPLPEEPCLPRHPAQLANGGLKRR
On to `O=c1[nH]cnc2c1ncn2[C@H]1CC[C@@H](CO)O1`, for which the result was inactive.

Turning to `CCOC(=O)c1ccc(O)cc1`, the result was inactive.

Consider `Cc1ncc([C@@H](CCCCCCc2ccc3c(n2)NCCC3)CC(=O)O)cn1`, for which the molecule was classed as inactive.

As for `CCCC(CCC)C(=O)O`, the result was inactive.

For the molecule `COCC(C)OCC(C)O` (stereo not drawn), the outcome was inactive.

With `O=C(Oc1ccccc1)c1cccc(C(=O)Oc2ccccc2)c1`, the molecule was classed as inactive.

On to `Cc1oc(-c2ccccc2)nc1CCOc1cccc2c1ccn2CCC(=O)O`, for which the result was inactive.

Take `CCOc1ccc2c(c1)C(C)=CC(C)(C)N2`: the molecule was classed as inactive.

Consider `CCc1c(C(=O)NN2CCCCC2)nn(-c2ccc(Cl)cc2Cl)c1-c1ccc(Br)cc1`, for which the call was inactive.

Consider `NCCO`, for which the molecule was called inactive.

For `O=C(OCCOCCOC(=O)c1ccccc1)c1ccccc1`, the outcome was inactive.

As for `CCOC(=O)C(C)(C)Oc1ccc(Cl)cc1`, the outcome was inactive.

Take `O=C(O)C1(C(=O)Nc2ccc(Cl)cc2Cl)CC1`: the AC50 was 18.3 µM (active).

Turning to `Cc1c(-c2cccnc2)c2ccccc2n1CCCCC(=O)O`, the molecule was classed as inactive.

Regarding `COc1ccc(OC(F)(F)F)cc1CN[C@H]1CCCN[C@H]1c1ccccc1`, the molecule was classed as inactive.

For the molecule `CCc1cccc(CC)c1N`, the molecule was classed as inactive.

With `Cc1ccc(C(C)(C)C)c(O)c1`, the molecule was classed as inactive.

Source of the values: PubChem BioAssay (EPA / NIEHS).
